High-throughput results from PubChem BioAssay.
Sm TGR inh = blocks Schistosoma mansoni thioredoxin glutathione reductase | Q962Y6 | 360,000 compounds, 3% hits | Potency, µM (titrated, usually from 114 µM), inactives show at the top dose activity change, negative = inhibition, usual class: inhibitors | purified TGR, DTNB reduction, TNB absorbance 405 nm; further: potency means the concentration at half of the fitted maximal effect; on the % scale 0 is the no-effect control and ±100 the full control effect; nearly all actives have a fitted effect of over 60% in size
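TGR 20 nM + NADPH 100 uM (dispensed conc.), cpd preinc 15 min RT; start with NADPH (500 uM addition) then DTNB (15 mM addition). Kinetic TNB absorbance, 405 nm filter. Four-parameter Hill fit across titration.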
Pf growth 96h = inhibits malaria parasite growth, 96 h | P. falciparum luciferase reporter growth, 96 h | Potency, µM (highest dose often 28.7 µM), without a hit: top-dose activity change, negative = inhibition, actives largely listed as inhibitors | 320,000 compounds, 6.9% hits; further: potency means the concentration at half of the fitted maximal effect; on the % scale 0 is the no-effect control and ±100 the full control effect
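Luminescence readout: decreased luciferase signal marks inhibited growth of reporter-expressing P. falciparum in infected red cells (2% hematocrit, 0.05% parasitemia final), exposed to compound two generations (96 h, 37 C, 5% CO2).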
Shiga inhibitor = blocks Shiga toxin action in Vero cells; Vero cells, Shiga toxin protein synthesis inhibition reporter; 290,000 compounds, 9.2% hits; AID 2315; inhibition, % at 38.7 µM; in the data active means inhibition mostly above about 28%, no sharp cut-off; inactive means mostly below about 43%; further: 0% is about no effect
CHX counter = counter-screen for Shiga toxin inhibitors: cycloheximide protein synthesis inhibition; cell reporter, cycloheximide protein synthesis inhibition counterscreen; max response, %; 300,000 compounds, 12% hits; in the data active means max response mostly above about 13%, no sharp cut-off; inactive means mostly below about 14%; further: read at 38.3 µM for the half of the compounds with a filed dose; 0% is about no effect
Pf growth 48h = inhibits P. falciparum growth in the first generation, 48 h; P. falciparum luciferase growth in erythrocytes, 48 h; Potency, µM (series often up to 28.7 µM), without a hit: at the top dose activity change, negative = inhibition, actives largely listed as inhibitors; 310,000 compounds, 5.9% hits; further: potency means the concentration at half of the fitted maximal effect; on the % scale 0 is the no-effect control and ±100 the full control effect
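Compounds are pin-transferred into medium, infected erythrocytes (2% hematocrit, 0.1% parasitemia final) are added, and plates sit one parasite generation at 37 C in 5% CO2. Detection reagent is then added and luminescence measured.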
NS1 inh = influenza NS1 inhibition | Potency, µM (series often up to 46.1 µM), without a hit: top-dose activity, positive = more growth | AID 2326 | 270,000 compounds, 0.4% hits; calls by dose curve; further: potency means the concentration at half of the fitted maximal effect; actives are rising curves; nearly all actives have a fitted effect of over 50% in size
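A cell-based growth assay was used: compounds that relieve NS1-induced slow growth of budding yeast raise OD600. Assay medium was yeast nitrogen base with ammonium sulphate and -URA supplement, pH 6.0, with 2% galactose.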
* marks the source's active call; other numbers are inactive results; [ ] = dose if it differs, or a comment. Only some compounds are listed: those with a hit (about 21% of all), similar ones and a draw of the others. Unless noted, the call rests on the fitted dose curve; in most records, active means well fitted curve in the direction sought with a large enough effect; inconclusive means small, poorly fitted or top-dose-only effect, or another doubt; inactive means no such curve, though single readings can be large; an effect the other way counts as inactive or inconclusive.

Results for O=c1c2[nH]c3ccccc3c2nc(SCc2cccc(F)c2)n1-c1ccccc1 ?
Sm TGR inh: 12%

How did O=C1c2ccccc2C2=Nc3ccccc3SC(c3ccc(Cl)cc3)C12 (stereo unspecified) do in these assays?
Sm TGR inh: -13%; Pf growth 96h: -25%; Shiga inhibitor: -6; CHX counter: 3; Pf growth 48h: 0.52µM*; NS1 inh: -10%

Results for CCCC(C)NCC(=O)Nc1ccccc1-c1ccccc1 (stereo unspecified) ?
Sm TGR inh: -5%; Shiga inhibitor: -27; CHX counter: -6; Pf growth 48h: -10%; NS1 inh: 4%

Results for CCOC(=O)C1CCN(CC(=O)Nc2c(C(=O)OC)[nH]c3ccc(Cl)cc23)CC1 ?
Sm TGR inh: 7%; Pf growth 96h: inconclusive; Shiga inhibitor: -11; CHX counter: -3; Pf growth 48h: 13µM*; NS1 inh: -18%

How did CS(=O)(=O)Nc1cccc(C2=NN(C(=O)c3ccccc3)C(c3cccs3)C2)c1 (stereo unspecified) do in these assays?
Sm TGR inh: 9%; Pf growth 96h: 26%; Shiga inhibitor: -5; CHX counter: 1; Pf growth 48h: 13µM*; NS1 inh: 3%

Results for CCn1c(SCC(=O)NC2(C#N)CCCCC2)nc2ccccc2c1=O ?
Sm TGR inh: -7%; Pf growth 96h: 4%; Pf growth 48h: 14%

Results for C[N+](C)(C)c1ncnc2c1ncn2[C@@H]1C[C@H](O)[C@@H](CO)O1 ?
NS1 inh: 0%

What do the screens show for `O=C(c1cc(COc2ccc3ncccc3c2)on1)N1CCCCCC1`?
Pf growth 96h: -17%; Shiga inhibitor: 49*; CHX counter: 18; Pf growth 48h: 19%; NS1 inh: -10%

What do the screens show for `CC(C)CC(=O)Nc1nnc(S(=O)(=O)N(C)Cc2ccc(Cl)cc2)s1`?
Sm TGR inh: 3%

What do the screens show for `Cc1cccc(C)c1OCc1cc(C(=O)NCc2cn(C)nc2C)no1`?
Sm TGR inh: -27%; Pf growth 96h: inconclusive; Shiga inhibitor: 8; CHX counter: 13*; Pf growth 48h: -7%; NS1 inh: 0%

How did O=C(CSc1nnc(C2COc3ccccc3O2)o1)N1CCCCC1 (stereo unspecified) do in these assays?
Sm TGR inh: 4%; Pf growth 96h: inconclusive; Shiga inhibitor: 32; CHX counter: -2; NS1 inh: -4%

How did CCOC(CCn1c(SCC(=O)NC2CCCC2)nc2ccccc2c1=O)OCC do in these assays?
Sm TGR inh: 3%; Pf growth 96h: -3%; Shiga inhibitor: -13; CHX counter: -4; Pf growth 48h: 14%; NS1 inh: -1%

How did Cc1ccc(OCC(O)Cn2c3ccccc3c3ccccc32)cc1 (stereo unspecified) do in these assays?
Sm TGR inh: -30%; Pf growth 96h: inconclusive; Shiga inhibitor: 21; CHX counter: -4; Pf growth 48h: 9.3µM*; NS1 inh: -67%

Results for Cc1ccc2oc(=O)n(CCNC(=O)Nc3ccccc3Cl)c2c1 ?
Sm TGR inh: 3%

What do the screens show for `CCC1CCCCN1CCCNC(=O)c1ccc(CS(=O)(=O)c2ccccc2C)o1` (stereo unspecified)?
Sm TGR inh: -11%; Pf growth 96h: 60%; Shiga inhibitor: -4; CHX counter: -4; Pf growth 48h: 8%; NS1 inh: 3%

How did O=C(C(c1ccccc1)N1CCOCC1)N1CCOCC1 (stereo unspecified) do in these assays?
Sm TGR inh: 1%; Shiga inhibitor: -8; CHX counter: 3; Pf growth 48h: 3%; NS1 inh: 12%

What do the screens show for `CC1=Nn2c(nc3sc4c(c3c2=O)CCCC4)SC1`?
Sm TGR inh: -5%; Pf growth 96h: 200%; Shiga inhibitor: 57; CHX counter: 24*; Pf growth 48h: 59%; NS1 inh: 3%

Results for COc1ccc(N2CCN(C(c3cc(OC)ccc3OC)c3nnnn3Cc3ccco3)CC2)cc1 (stereo unspecified) ?
Sm TGR inh: -32%; Pf growth 96h: inconclusive; Shiga inhibitor: -3; CHX counter: -2; Pf growth 48h: 13µM*; NS1 inh: -9%

What do the screens show for `CCNc1nc(NCC)nc(Oc2ccc(OCc3ccccc3)nn2)n1`?
Sm TGR inh: -7%; Pf growth 96h: 44%; Shiga inhibitor: -5; CHX counter: -2; Pf growth 48h: 0%

Results for NC(=S)N/N=C\c1ccc(-c2cccc(Cl)c2Cl)o1 ?
Sm TGR inh: 0%; Pf growth 96h: inconclusive; Shiga inhibitor: 29; CHX counter: 24; NS1 inh: 1%

How did O=C(CSc1ccc(Cl)cc1)N1N=CCC1c1ccccc1 (stereo unspecified) do in these assays?
Sm TGR inh: 4%; Pf growth 96h: -12%; Shiga inhibitor: 73*; CHX counter: 15; Pf growth 48h: inconclusive; NS1 inh: -38%

What do the screens show for `CN(C)CCNC(=O)C1CCN(Cc2cc3ccccc3n2Cc2ccccc2)CC1`?
Sm TGR inh: 0%

Results for CCC(CC)C(=O)Nc1cccc(C(=O)Nc2ccc3c(c2)OCO3)c1 ?
Sm TGR inh: -4%; Shiga inhibitor: 80*; CHX counter: 43*; Pf growth 48h: 16%; NS1 inh: -5%

Results for Clc1ccccc1-c1nc2nc3ccccc3nc2n1-c1ccc2c(c1)OCO2 ?
Sm TGR inh: -7%; Pf growth 96h: 10µM*; Shiga inhibitor: -14; CHX counter: -2; Pf growth 48h: inconclusive; NS1 inh: -47%

Results for COC(=O)/C(=C/c1ccco1)NC(=O)c1ccc(Br)o1 ?
Sm TGR inh: 22µM*; Pf growth 96h: 3%[5.75 µM]; Shiga inhibitor: 8; CHX counter: 10; Pf growth 48h: 25%[5.75 µM]

What do the screens show for `Oc1ccccc1Cn1nnc2ccccc21`?
Sm TGR inh: 2%; Pf growth 96h: inconclusive; Shiga inhibitor: -8; CHX counter: -3; Pf growth 48h: 9%; NS1 inh: -11%

How did N=c1c[n+](N2CCOCC2)[n-]o1 do in these assays?
Sm TGR inh: 22µM*; Pf growth 96h: 3%; Shiga inhibitor: -13; CHX counter: -1; Pf growth 48h: -6%; NS1 inh: -4%

How did Cc1coc(=N)n1CC(=O)c1ccc(Cl)cc1 do in these assays?
Sm TGR inh: 40µM*; Pf growth 96h: 18%; Shiga inhibitor: -10; CHX counter: -3; Pf growth 48h: 20%; NS1 inh: 5%

What do the screens show for `COCCCNC(=O)COc1ccc2oc3c(c2c1)CCCC3`?
Sm TGR inh: -3%; Pf growth 96h: -5%; Shiga inhibitor: 0; CHX counter: -4; Pf growth 48h: 0%; NS1 inh: -19%
